This note sets out measurements from PubChem BioAssay (NCATS).

Structures are written as SMILES. Results filed as inconclusive are left out. A number with no mark means an inactive call. Active and inactive are the calls of the source. The call rests on the fitted dose curve; in most records, active means well fitted curve in the direction sought with a large enough effect; inconclusive means small, poorly fitted or top-dose-only effect, or another doubt; inactive means no such curve, though single readings can be large; an effect the other way counts as inactive or inconclusive.

Test [1] in a line: UWB1.289 Cancer Cell Toxicity qHTS against the NCATS CANVASS Library (AID 1347347). Further: nearly all actives have a fitted effect of over 60% in size. Further: potency means the concentration at half of the fitted maximal effect. On activity change, negative = cytotoxicity: series mostly up to about 38 µM; on the % scale 0 is the no-effect control and ±100 the full control effect. A digest of the protocol:
(§1)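 Step one: seed 1000 cells per well. Step two: incubate 4 h. Step three: add test compounds in 11 concentrations. Step four: culture 72 h, then add CellTiter-Glo and record luminescence after 15min.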

Test [2] in a line: SW1088 Cancer Cell Toxicity qHTS against the NCATS CANVASS Library (AID 1347350). Further: nearly all actives have a fitted effect of over 75% in size. Further: potency means the concentration at half of the fitted maximal effect. Summed up: as §1
(qHTS replaces the single test concentration by a dilution series.)

Test [3] is described as follows: A2780 Cisplatin Sensitive Ovarian Cancer Cell Toxicity qHTS against the NCATS CANVASS Library (AID 1347353). Further: nearly all actives have a fitted effect of over 60% in size. Further: potency means the concentration at half of the fitted maximal effect. Summed up:
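Luminescent ATP content (ATPLite, 10 min at room temperature) served as the read-out after cells had been exposed to compounds for 72 hours at 37 °C. Dosing followed an 11-point concentration series.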

The nature of test [4]: UWB1.289-WTBRCA1 Cancer Cell Toxicity qHTS against the NCATS CANVASS Library (AID 1347354). On activity change, negative = cytotoxicity: on the % scale 0 is the no-effect control and ±100 the full control effect. Summed up: (§2)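 Luminescent ATP read-out (CellTiter-Glo, 15min at room temperature) measures survival after cells face an 11-point compound series for 72 hours at 37 degrees C/5% CO2.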
Test [5] is described as follows: HEK-293 Cancer Cell Toxicity qHTS against the NCATS CANVASS Library (AID 1347355). Further: nearly all actives have a fitted effect of over 65% in size. Further: potency means the concentration at half of the fitted maximal effect. On outcome: series mostly up to about 46 µM. Summed up: as §2
Test [6] has as its system NAD(P)H diaphorase (Clostridium kluyveri). Briefly: Diaphorse counterscreen qHTS: Assay Interference Panel against the NCATS CANVASS Library (AID 1347362). Further: potency means the concentration at half of the fitted maximal effect. On activity change, negative = inhibition: 0% is about no effect. Summed up: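 Clostridium kluyveri diaphorase in PBS + 0.01% Tween-20 preincubated 15 min with compounds. Resazurin and NADH then added for 5 min at room temperature in the dark; resorufin fluorescence read (ex 525, em 598).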
In general terms: The purpose of a counterscreen is to sort out artefacts and off-target activity.

Test [7] in a line: KB-8-5-11 Cancer Cell Toxicity qHTS against the NCATS CANVASS Library (AID 1347364). Further: nearly all actives have a fitted effect of over 75% in size. Further: potency means the concentration at half of the fitted maximal effect. Summed up:
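Plate 500 KB-8-5-11 cells per well in DMEM + 10% FBS, add compounds by pin transfer, incubate 72 hr at 37C. Add CellTiter-Glo, wait 10 minutes at room temperature, read luminescence.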

Test [8] in a line: SDT Cancer Cell Toxicity qHTS against the NCATS CANVASS Library (AID 1347365). Further: nearly all actives have a fitted effect of over 60% in size. Further: potency means the concentration at half of the fitted maximal effect.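 On activity change, negative = cytotoxicity: SDT canine glioma cells 500 per well in 1536 well plates; series mostly up to about 46 µM; on the % scale 0 is the no-effect control and ±100 the full control effect.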 A digest of the protocol:
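qHTS, SDT dog glioma line, 500 cells/well; cpds 11 pts; 72 hr, 37C, 5% CO2; CellTiterGlo ATP luminescence.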

The nature of test [9]: KB-3-1 Cancer Cell Toxicity qHTS against the NCATS CANVASS Library (AID 1347366). Further: nearly all actives have a fitted effect of over 75% in size. Further: potency means the concentration at half of the fitted maximal effect. Summed up:
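KB-3-1 cells (500 cells/well) in DMEM + 10% FBS were treated with compounds for 72 hr at 37C, 5% CO2. Viability was read as CellTiter-Glo luminescence after 10 minutes at room temperature.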

Test [10] can be described thus: qHTS for Hypoxia signaling pathway (HIF-1) antagonists against the NCATS CANVASS Library (AID 1347374). Further: nearly all actives have a fitted effect of over 60% in size. Further: potency means the concentration at half of the fitted maximal effect. Summed up:
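HRE-bla ME-180 cells in medium with 0.5% dialyzed FBS received compounds (11-point series) plus CoCl2 (60 uM addition stock) for 17 hrs at 37C. Beta-lactamase activity read with CCF4 (405 nm ex, 460/530 nm em); CellTiter-Glo viability measured in same wells.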

Test [11] in a line: qHTS for Hypoxia signaling pathway (HIF-1) agonists against the NCATS CANVASS Library (AID 1347375). Further: 0% is about no effect. A digest of the protocol:
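ME-180 HRE-bla reporter cells; 2,000/well, 0.5% dialyzed FBS; cpd added after 5 h, 17 h 37C/5% CO2; CCF4-AM 2 h RT; FRET 460/530 nm; CellTiter-Glo viability same wells, 30 min.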

A short description of test [12]: DH5-alpha competent E. coli microbial cell viability qHTS against the NCATS CANVASS Library (AID 1347377). To be noted: outcome: dose series up to 46.1 µM unless noted. Summed up: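 qHTS, 11-pt; E. coli DH5-alpha, 0.2 OD; o/n 37C/5% CO2; BacTiter-Glo, 20 min RT; luminescence.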
Test [13] is described as follows: qHTS for H2AX Agonists against the NCATS CANVASS Library (AID 1347378). Further: potency means the concentration at half of the fitted maximal effect. On activation: 0% is about no effect. Summed up: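 CHO-K1 cells were plated overnight at 37C, then exposed to compounds (concentration series, 0.76% DMSO final) for 3 hr at 37C. Lysates received Eu-cryptate anti-pH2AX (S139) and d2 anti-H2AX antibodies; after 24 hr at room temperature, TR-FRET 665/620 nm ratio was read.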
Test [14] can be described thus: qHTS for Activators of p53 Stress Response Pathway screened against the NCATS CANVASS Library (AID 1347388). Further: 0% is about no effect. Summed up:
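p53RE-bla HCT-116 cells (4000/well) were pre-incubated for 5 h, then treated with compound (11 points) for 16 h at 37C. After 2 h with CCF4, the 460/530 nm ratio gave reporter activation; CellTiter-Glo measured viability.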

Test [15] can be described thus: Secretion counterscreen for inhibitors of the SERCaMP assay screened against the NCATS CANVASS Library (AID 1347390).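 Further: light from luciferase secreted into medium read as a measure of general secretion.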 Further: potency means the concentration at half of the fitted maximal effect. Summed up:
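SH-SY5Y cells expressing constitutively secreted GLuc, 1000 cells/well, attached 4 h at 37C, then exposed to compounds (0.001 - 77 uM, 11-pnt series) for 20 h. Coelenterazine added; luminescence read to flag secretory-pathway interferers.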

Test [16] in a line: qHTS for activators of dead-cell proteases activity screened against the NCATS CANVASS Library (AID 1347392).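 Further: luminescence from protease leaking out of membrane-damaged cells cleaving impermeant substrate; 0% is about no effect; rising signal means more cytotoxicity.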 A digest of the protocol:
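HepG2 cells, 2000/well, attached 18 h at 37C, then exposed to compounds (11-point qHTS) for 5 h. Dead-cell protease release read as luminescence from cell-impermeant AAF-aminoluciferin substrate after 15 min at room temperature.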

Test [17] can be described thus: qHTS for inhibitors of ER calcium dysfunction: SERCaMP assay screened against the NCATS CANVASS Library (AID 1347393). Further: nearly all actives have a fitted effect of over 40% in size. Further: potency means the concentration at half of the fitted maximal effect.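 On activity change, negative = inhibition: series mostly up to about 77 µM; on the % scale 0 is the no-effect control and ±100 the full control effect; lower secreted reporter signal means inhibitor of ER calcium depletion.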 Summed up:
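SH-SY5Y GLuc-SERCaMP, 1000 cells/well, 4 h attach; cpd 16 h, 37C/5% CO2; thapsigargin (added as 6x 600 nM) 4 h; coelenterazine; luminescence. Reduced reporter release = ER Ca stabilization.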

Test [18] in a line: qHTS for inhibitors of Wild type Zika virus screened against the NCATS CANVASS Library (AID 1347396).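 Further: ATP luminescence of surviving cells so rescue from viral cell killing; series mostly up to about 46 µM; on the % scale 0 is the no-effect control and ±100 the full control effect.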 A digest of the protocol: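 Vero 766 cells, 1000/well, o/n attach; cpds pin-transferred (11-pt qHTS); WT Zika added; 72 h, 37C, 5% CO2; CellTiter Glo lumi. Uninfected + vehicle = 100% inhibition.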
The nature of test [19]: Viability qHTS for inhibitors of the SERCaMP assay screened against the NCATS CANVASS Library (AID 1347400). Further: nearly all actives have a fitted effect of over 70% in size. Further: potency means the concentration at half of the fitted maximal effect. Summed up: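 SH-SY5Y SERCaMP MJH297 cells, 1000/well; 4 h settle, 37C/5% CO2; pin-transferred cpds; 48 h; CellTiter-Glo lum. Pos ctrl bortezomib 0.0001 - 4.6 uM.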
Test [20] is described as follows: Redox Reaction Profiling qHTS: Assay Interference Panel against the NCATS CANVASS Library (AID 1347401).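 Further: 100% = activation by 2 µM chloranil control.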 A digest of the protocol:
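Compounds in 11-point series incubated with 5 uM resazurin and 200 uM DTT in 50 mM HEPES pH 7.3, 50 mM NaCl. Resorufin fluorescence (Ex 525/Em 598) read before and after 15 min in the dark.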

`CN1C(=O)C2C(N=CN2C)N(C)C1=O` (stereo not drawn): the Potency entry in [1], in [2], in [3], in [4], in test [5] and in test [6] was “inactive” each time. Besides, the Potency result in test [7], in [8], in test [9], in test [10], in [11] and in test [13] was “inactive” throughout. The Potency result in [14], in test [15], in test [16], in test [17], in [18] and in test [19] was “inactive” in each case. The Potency entry in [20] was “inactive”. The outcome in test [12] was inactive.
For `C[C@@]12CCC[C@@](C)(C(=O)O)[C@H]1CC[C@]13C[C@H]4C[C@H](O[C@@]4(C)C1)[C@H]32`, the Potency in test [1] is 7.47 µM (active). Moreover, the Potency entry in test [2], in test [3], in test [5], in test [6], in test [7] and in test [8] was “inactive” each time. The Potency result in test [9], in test [10], in test [11], in [13], in test [14] and in test [15] was “inactive” each time. For the same compound, the Potency entry in test [16], in test [17], in [18], in test [19] and in test [20] was “inactive” each time. Besides, the outcome in test [12] was inactive.
Take `CC(=O)NC[C@@H]1O[C@H](CC/C=C(C)/C(C)=C/C=O)[C@H](C)C[C@H]1O`: the Potency result in test [1], in test [2], in [4], in test [5], in test [6] and in [7] was “inactive” throughout. Moreover, the Potency entry in [9], in [10], in test [11], in [13], in test [14] and in test [16] was “inactive” each time. In addition, the Potency entry in test [18] and in test [20] was “inactive” each time. Moreover, in test [12], the call was inactive. The Potency in [17] was 34.3 µM (active).
On to `COc1ccc2oc3c(OC)c(OC)c(OC)c(OC)c3c(=O)c2c1`, for which the activity change, negative = cytotoxicity is -4.07% [at 7.64 µM] in test [1]; 3.04% [at 7.64 µM] in test [2]; 9.39% [at 7.64 µM] in test [4]; -6.97% [at 9.19 µM] in test [5]; -18.8% [at 9.19 µM] in [8]; -8.69% [at 9.19 µM] in test [9]. The activity change, negative = cytotoxicity in [19] was -11.8% [at 18.4 µM]. Moreover, the outcome in test [3] and in test [12] was “inactive [at 9.19 µM]” throughout. Further, the activity change, negative = inhibition is -18.3% [at 11.5 µM] in test [6], 0.76% [at 7.64 µM] in [10], -3.74% [at 15.3 µM] in test [15] and -15.7% [at 15.3 µM] in [17]. Besides, the results for the activation in [11], in test [13] and in test [14] were 1.59% [at 7.64 µM], -1.65% [at 15.3 µM] and -1.1% [at 9.19 µM], respectively. For the same compound, in test [16], the activation (cytotoxicity) was -1.14% [at 9.19 µM]. In addition, the activity change, negative = antiviral in test [18] was -12.7% [at 9.14 µM]. Moreover, the activation (redox signal) in test [20] was -9.99% [at 11.4 µM].
Take `C/C=C/C(=O)[C@@H](C)C1=CC(=O)C2=C(O[C@@]34CC[C@H](O)C(C)(C)[C@@H]3CC[C@H](C)[C@@]4(C)C2)C1=O`: the Potency in test [1] was 21.1 µM (active); in test [2] it was 7.49 µM (active); in [3], 1.66 µM (active); in test [5], 2.96 µM (active); in test [6], 8.61 µM (active); in [7] it was 14.8 µM (active). Also, the Potency was 2.96 µM (active) in test [8]; 20.9 µM (active) in test [9]; 2.11 µM (active) in [10]; 15.4 µM (active) in [13]; 17.2 µM (active) in test [15]; 13.5 µM (active) in [19]. The outcome in [12] was inactive. Further, the Potency result in test [20] was “inactive”.
For `C[C@@H]1C(=O)[C@]23CC[C@H]1C[C@]21O[C@H]2C(C)(C)C=CC(=O)[C@]23COC1=O`, the Potency result in test [1], in test [2], in test [3], in test [4], in test [5] and in test [6] was “inactive” each time. The Potency entry in test [7], in test [8], in [9], in test [10], in test [11] and in test [13] was “inactive” in each case. Also, the Potency result in [14], in [15], in [16], in test [17], in test [18] and in test [19] was “inactive” each time. In addition, the Potency entry in test [20] is “inactive”. The result in test [12] was inactive.
